{"source": "PubChem BioAssay (NCI)", "note": "Where “and” joins values, the source holds several entries; their conditions need not be identical. Equal entries are not always repeated. About 83,000 compounds went through this panel and 20% of them were active in at least one assay; those are over-represented in the sample as a whole.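 Step 1: grow cells in 96-well plates. Step 2: add test compound at a single concentration. Step 3: incubate 48 h. Step 4: record percent growth.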 Calls of active or inactive are those of the source. The calls were made as follows: active = growth percent below 10; inactive = the rest.", "data": [{"system": "TK-10 renal", "assay": "NCI-60 one-dose screen, 48 h (100 = growth as untreated, 0 = no growth, -100 = all killed)", "conditions": "10 µM unless noted", "values": [{"compound": "CCc1cccc2c3c(sc12)C(c1ccc(F)cc1)C(C#N)=C(/N=C/c1ccc(Cl)cc1)O3", "note": "(stereo not given)", "growth": "93.5% (inactive)"}, {"compound": "Cc1ccc2c(n1)C(=O)C(Cl)=C(Nc1ccc(C(=O)OC(C)(C)C)cc1)C2=O", "growth": "83.9% [9.25 µM] (inactive)"}, {"compound": "Clc1ccc2[nH]cc(-c3cncn3CCc3ccc4c(c3)OCO4)c2c1", "growth": "96.9% (inactive)"}, {"compound": "CCCCCCCCCC(=O)NC(C)(C)C(=O)N1CCC[C@H]1C(=O)N[C@@H](CC(C)C)C(=O)N[C@@](C)(CC)C(=O)N[C@@H](CCC(N)=O)C(=O)N[C@H](CCC(N)=O)C(=O)NC(C)(C)C(=O)NC(C)(C)C(=O)N[C@@H](CCC(N)=O)C(=O)N[C@H](CC(C)C)C(=O)N[C@H](CO)CC(C)C", "growth": "-70.9% (active) and 14.9% (inactive)"}, {"compound": "C=C1CCc2nc(SCC(=O)O)ccc2N1", "growth": "100% (inactive)"}, {"compound": "CC[C@]12C=CCN3CC[C@@]4(c5ccc(OC)cc5N(C)[C@H]4[C@@](O)(C(=O)OC)[C@@H]1OC(=O)CCN1CCc4ccccc4C1)[C@@H]32", "growth": "98.8% (inactive)"}, {"compound": "CCOC(=O)c1cccnc1Nc1ccc(NC(=O)Nc2ccc(Cl)c(C(F)(F)F)c2)cc1", "growth": "40.3% (inactive)"}, {"compound": "Cc1ccc(S(=O)(=O)NCCCNc2nccc(-c3[nH]c(-c4ccccc4)nc3-c3ccc(F)c(O)c3)n2)cc1", "growth": "134% (inactive)"}, {"compound": "O=C(CSc1nnc(-c2ccc(Cl)cc2)n1-c1ccccc1)Nc1ccc(Cl)cc1", "growth": "-6.39% (active)"}, {"compound": "Cc1ccc2c(n1)C(=O)C(Cl)=C(Nc1ccc(C(F)(F)F)cc1)C2=O", "growth": "85.4% (inactive)"}]}]}
